Here are results for 37 molecules from PubChem BioAssay (NCATS).

“And” between values parts separate entries of the source, which are not always exact repeats. Identical values can stand only once. Records with an inconclusive call do not appear. The source made the active and inactive calls. Calls come from the whole dose curve; as a rule, active = well fitted inhibition curve with a large enough effect; inconclusive = small, poorly fitted or top-dose-only effect; inactive = flat fitted curve, though single readings scatter. Where a SMILES comes first, the peptide text is derived from it. Bridges are numbered along the chain shown (N, C = ends). [ ]: non-standard residue; d: D form. Orn = NCCC[C@H](N)C(=O)O; Mpa = O=C(O)CCS
% is set by controls: 0 for no effect and ±100 for the full control effect.

The experiment is described as follows: Drug repurposing screens with cells derived from glioblastoma tumor samples (AID 1345199). Note: nearly all actives have a fitted effect of over 40% in size. The settings on record: GBM patient neurospheres viability, ATP luminescence, 48 h; at 45.9 µM (top of the series); tumour line B. The procedure, abridged:
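Primary testing used CD133+ neurospheres from four GBM patients, seven concentrations, 48 h exposure and ATP-based viability; confirmation added three slower-growing patient lines.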
Consider `N[C@@H](C(=O)N[C@H]1C(=O)N2C(C(=O)O)=C(Cl)CC[C@H]12)c1ccccc1`, for which the activity, negative = cell killing is 3.07% (inactive).
For `O.O=C([O-])CC([S-])C(=O)[O-].[Au+].[Na+].[Na+]` (configuration not stated), the activity, negative = cell killing was -5.96% (inactive).
On to `CC(=O)O[C@H]1CC[C@@]2(C)C(=CC[C@@H]3[C@@H]2CC[C@]2(C)C(c4cccnc4)=CC[C@@H]32)C1`, for which the activity, negative = cell killing was -19.3% (inactive).
`O=C(Cn1cnnn1)N[C@@H]1C(=O)N2C(C(=O)O)=C(CSc3nncs3)CS[C@H]12`: the activity, negative = cell killing was -3.62% (inactive) and -9.64% (inactive).
To `Cc1cc(Nc2ccccc2C(=O)O)ccc1Cl` belongs -5.77% (inactive); to `OCC(O)COc1ccc(Cl)cc1` (configuration not stated), -4.12% (inactive).
Consider `O=C1O[C@@H]2[C@@H](O)[C@H](O)O[C@@H]2[C@H]1O`, for which the activity, negative = cell killing was -11.2% (inactive).
Turning to `NCCC[C@H](N)C(=O)O`, the activity, negative = cell killing was -11.7% (inactive).
On to `CS(=O)(=O)OCCCNCCCOS(C)(=O)=O`, for which the activity, negative = cell killing is 5.52% (inactive).
As for `CCOC(=O)COc1ccc2c(C)c(CCN(CC)CC)c(=O)oc2c1`, the activity, negative = cell killing was 4.06% (inactive).
Turning to `C/C(=C(\CCOC(=O)c1ccccc1)SS/C(CCOC(=O)c1ccccc1)=C(/C)N(C=O)Cc1cnc(C)nc1N)N(C=O)Cc1cnc(C)nc1N`, the activity, negative = cell killing was -18% (inactive).
`CCC(=O)Oc1ccc2c(c1)CC[C@@H]1[C@@H]2CC[C@]2(C)[C@@H](OC(=O)CC)CC[C@@H]12`: the activity, negative = cell killing was -0.785% (inactive).
`CCC(=O)OCC(=O)[C@@]1(OC(=O)CC)[C@@H](C)C[C@H]2[C@@H]3CCC4=CC(=O)C=C[C@]4(C)[C@@]3(Cl)[C@@H](O)C[C@@]21C`: the activity, negative = cell killing was -9.44% (inactive).
Turning to `Nc1ncnc(Nc2ccc(Cl)cc2)n1`, the activity, negative = cell killing is -4.5% (inactive).
For `O=P(O)(O)OC(Cn1cncn1)(Cn1cncn1)c1ccc(F)cc1F`, the activity, negative = cell killing is -3.57% (inactive).
Consider `CCCCCCCCCCCCCCCC(=O)O[C@@H]1CC(C)=C(/C=C/C(C)=C/C=C/C(C)=C/C=C/C=C(C)/C=C/C=C(C)/C=C/C2=C(C)C[C@@H](OC(=O)CCCCCCCCCCCCCCC)CC2(C)C)C(C)(C)C1`, for which the activity, negative = cell killing was -12.7% (inactive).
As for `NCCC(=O)[N-][C@@H](Cc1cnc[nH]1)C(=O)O.[Zn]`, the activity, negative = cell killing is -11.4% (inactive).
Take `Cc1cc(-n2c(=O)[nH]c(=O)n(C)c2=O)ccc1Oc1ccc(S(=O)(=O)C(F)(F)F)cc1`: the activity, negative = cell killing was -20.8% (inactive).
As for `CN(C(=O)CO)c1c(I)c(C(=O)NCC(O)CO)c(I)c(C(=O)NCC(O)CO)c1I` (configuration not stated), the activity, negative = cell killing is -7.14% (inactive).
Take `CCC(C)(C)OC(=O)N[C@@H](Cc1c[nH]c2ccccc12)C(=O)N[C@@H](CCSC)C(=O)N[C@@H](CC(=O)O)C(=O)N[C@@H](Cc1ccccc1)C(N)=O`: the activity, negative = cell killing is -2.77% (inactive).
With `O=C(O)c1cc2ccccc2c(Cc2c(O)c(C(=O)O)cc3ccccc23)c1O`, the activity, negative = cell killing is 5.19% (inactive).
Take `CCOc1ccc(C[C@H]2NC(=O)CCSSC[C@@H](C(=O)N3CCC[C@H]3C(=O)N[C@@H](CCCN)C(=O)NCC(N)=O)NC(=O)[C@H](CC(N)=O)NC(=O)[C@H]([C@@H](C)O)NC(=O)[C@H]([C@@H](C)CC)NC2=O)cc1` ([Mpa][dY](Et)ITNCP[Orn]G-NH2; disulfide 1-6): the activity, negative = cell killing is -9.93% (inactive).
As for `c1cnc2cc3c(cc2n1)[C@@H]1CNC[C@H]3C1`, the activity, negative = cell killing was 5.48% (inactive).
Take `O=S(=O)(O)Oc1ccc(C(c2ccc(OS(=O)(=O)O)cc2)c2ccccn2)cc1`: the activity, negative = cell killing is 0.447% (inactive).
Consider `CO[C@H]1[C@@H](O)[C@H](N)[C@@H](O[C@H]2O[C@H]([C@H](C)N)CC[C@H]2N)[C@H](O)[C@@H]1N(C)C(=O)CN`, for which the activity, negative = cell killing was -11.8% (inactive).
The same measure for `CCCCOC(=O)C(=O)Nc1cccc(-c2nn[nH]n2)c1`: -12.5% (inactive); for `CC(=O)[C@@]1(O)CC[C@H]2[C@@H]3C=C(Cl)C4=CC(=O)CC[C@]4(C)[C@H]3CC[C@@]21C`: -7.69% (inactive).
On to `CC1(C)S[C@@H]2[C@H](NC(=O)[C@H](N)c3ccccc3)C(=O)N2[C@H]1C(=O)OCOC(=O)[C@@H]1N2C(=O)C[C@H]2S(=O)(=O)C1(C)C`, for which the activity, negative = cell killing was -6.39% (inactive).
With `COc1ccc(CNCC(O)COc2ccc3[nH]c(=O)ccc3c2)cc1OC` (configuration not stated), the activity, negative = cell killing is -3.95% (inactive).
To `NC(=O)C[C@@H](N)C(=O)O` belongs 8.61% (inactive); to `O=C(O)[C@@H](O)[C@H](O)[C@H](O)[C@@H](O)C(=O)O` (tested in a mixture with another compound), -6.98% (inactive); to `CC(C(=O)O)c1ccc(C2CCCCC2)c2ccccc12` (configuration not stated), -3.21% (inactive).
For `CCOc1ccc(N=C(C)Nc2ccc(OCC)cc2)cc1`, the activity, negative = cell killing was -12.2% (inactive).
Regarding `NCCCC[C@H](NC(=O)[C@@H]1CCCN1C(=O)[C@@H]1CSSC[C@H](NC(=O)CNC(=O)CNC(=O)CN)C(=O)N[C@@H](Cc2ccc(O)cc2)C(=O)N[C@@H](Cc2ccccc2)C(=O)N[C@@H](CCC(N)=O)C(=O)N[C@@H](CC(N)=O)C(=O)N1)C(=O)NCC(N)=O` (H-GGGCYFQNCPKG-NH2; disulfide 4-9), the activity, negative = cell killing is -8.67% (inactive).
To `COc1cc2[nH]c(C)c(CCN3CCN(c4ccccc4)CC3)c2cc1OC` belongs -18.7% (inactive).
In the case of `CCCN(CC)C(CC)C(=O)Nc1c(C)cccc1C` (configuration not stated), the activity, negative = cell killing was -5.49% (inactive).
The same measure for `CC(=O)OC[C@H]1O[C@@H](O[C@H]2[C@H](O)[C@@H](OC(=O)c3ccccc3C(=O)O)[C@H](O)O[C@@H]2COC(C)=O)[C@H](O)[C@@H](OC(=O)c2ccccc2C(=O)O)[C@@H]1O`: -10.5% (inactive).
